We go through eleven molecules from article PMC12864922, “TDP-43 directly inhibits mRNA accumulation in neurites through modulation of mRNA stability”.

First the molecules themselves.
B1: ENSMUSG00000028439.233|Fam219a (ssRNA)
RNA: GGGAGUUCUACAGUCCGACGAUCGCUUCGAUAUCCGCAUGCUACACCGACAGAGUCUUUUCAUACCAGAAGGAAUUUCUUCACAGGAGUUUCUGCAAAAGACUAUGACAUCUGUGUGUCUGUGGUCUCACGAGGUACCUGGAGGUGUAUGUGCACGGACAUGGGAAGUACGUGAAGAUUUAUUUCGGGAAAAGUGGUGUGUGUGUAGCUGUACUGGGUGUCAUGUAUGCUGUUGCUUCUGCUGCUGGUCUGGUCUGAGGGAGGAAAGCUGAGGCUGUAGCUCAGUGAGAUGGUGGCUCUCCCACUCUUGCGGUCGCACUAGUGUGGAAUUCUCGGGUGUCAAGG
B2: ENSMUSG00000058297.18|Spock2 (ssRNA)
RNA: GGGAGUUCUACAGUCCGACGAUCGCUUCGAUAUCCGCAUGCUAAGCCCUCGACGGCCUCGGCAGGCCAGGGUGCCGACGGCCAGAAAGACAGGCCAGAAGAGACCUGGACAACAGCAGGCAACUUAGCAAAUGGAUCCGGAAGUCAGUGCGGAGGACCCUGGCUCCAGUGGGGGAGGACUGGGGAGUGUGGCUUGUGUGUAUGUGUGAUAUGAGAUGUGUGUGUAUGAUGUGAGAUGUGAGUGUGUGAUGUGAGAUGUGUGUAUGUGAGAUGUGUGUGUGUGUGUGUGUGUGUGUGAUGUGAGCUCUUGCGGUCGCACUAGUGUGGAAUUCUCGGGUGUCAAGG
B3: ENSMUSG00000058297.18|Spock2|143:147;151:164;173:184;198:204;213:222;228:253 (ssRNA)
RNA: GGGAGUUCUACAGUCCGACGAUCGCUUCGAUAUCCGCAUGCUAAGCCCUCGACGGCCUCGGCAGGCCAGGGUGCCGACGGCCAGAAAGACAGGCCAGAAGAGACCUGGACAACAGCAGGCAACUUAGCAAAUGGAUCCGGAAGUCAGUGCGGAGGACCCUGGCUCCAGUGGGGGAGGACUGGGGACACACGCUACACACAUACACACAUAUGAGAACACACACAUACAUGUGAGAUGUGACACACACAUGUGAGAACACACAUACUGAGAACACACACACACACACACACACACACAUGUGAGCUCUUGCGGUCGCACUAGUGUGGAAUUCUCGGGUGUCAAGG
B4: ENSMUSG00000058297.19|Spock2 (ssRNA)
RNA: GGGAGUUCUACAGUCCGACGAUCGCUUCGAUAUCCGCAUGCUACGACGGCCUCGGCAGGCCAGGGUGCCGACGGCCAGAAAGACAGGCCAGAAGAGACCUGGACAACAGCAGGCAACUUAGCAAAUGGAUCCGGAAGUCAGUGCGGAGGACCCUGGCUCCAGUGGGGGAGGACUGGGGAGUGUGGCUUGUGUGUAUGUGUGAUAUGAGAUGUGUGUGUAUGAUGUGAGAUGUGAGUGUGUGAUGUGAGAUGUGUGUAUGUGAGAUGUGUGUGUGUGUGUGUGUGUGUGUGAUGUGAGUCACCCCUCUUGCGGUCGCACUAGUGUGGAAUUCUCGGGUGUCAAGG
B5: ENSMUSG00000058297.19|Spock2|137:141;145:158;167:178;192:198;207:216;222:247 (ssRNA)
RNA: GGGAGUUCUACAGUCCGACGAUCGCUUCGAUAUCCGCAUGCUACGACGGCCUCGGCAGGCCAGGGUGCCGACGGCCAGAAAGACAGGCCAGAAGAGACCUGGACAACAGCAGGCAACUUAGCAAAUGGAUCCGGAAGUCAGUGCGGAGGACCCUGGCUCCAGUGGGGGAGGACUGGGGACACACGCUACACACAUACACACAUAUGAGAACACACACAUACAUGUGAGAUGUGACACACACAUGUGAGAACACACAUACUGAGAACACACACACACACACACACACACACAUGUGAGUCACCCCUCUUGCGGUCGCACUAGUGUGGAAUUCUCGGGUGUCAAGG
B6: ENSMUSG00000058297.21|Spock2|125:129;133:146;155:166;180:186;195:204;210:235 (ssRNA)
RNA: GGGAGUUCUACAGUCCGACGAUCGCUUCGAUAUCCGCAUGCUACAGGCCAGGGUGCCGACGGCCAGAAAGACAGGCCAGAAGAGACCUGGACAACAGCAGGCAACUUAGCAAAUGGAUCCGGAAGUCAGUGCGGAGGACCCUGGCUCCAGUGGGGGAGGACUGGGGACACACGCUACACACAUACACACAUAUGAGAACACACACAUACAUGUGAGAUGUGACACACACAUGUGAGAACACACAUACUGAGAACACACACACACACACACACACACACAUGUGAGUCACCCAAAGGUCCCUAUCUCUUGCGGUCGCACUAGUGUGGAAUUCUCGGGUGUCAAGG
B7: ENSMUSG00000058297.5|Spock2|221:225;229:242;251:259 (ssRNA)
RNA: GGGAGUUCUACAGUCCGACGAUCGCUUCGAUAUCCGCAUGCUAAGAAGAGGCAGGGGAGGAGGCCGAGGAGGAGGAGGGUGAGGCGGGUGAGGCAGAUGAUGGAGGCUACAUCUGGUAGAUAGCCCUCGACGGCCUCGGCAGGCCAGGGUGCCGACGGCCAGAAAGACAGGCCAGAAGAGACCUGGACAACAGCAGGCAACUUAGCAAAUGGAUCCGGAAGUCAGUGCGGAGGACCCUGGCUCCAGUGGGGGAGGACUGGGGACACACGCUACACACAUACACACAUAUGAGAACACACACAACUCUUGCGGUCGCACUAGUGUGGAAUUCUCGGGUGUCAAGG
B8: ENSMUSG00000058297.20|Spock2|131:135;139:152;161:172;186:192;201:210;216:241 (ssRNA)
RNA: GGGAGUUCUACAGUCCGACGAUCGCUUCGAUAUCCGCAUGCUACCUCGGCAGGCCAGGGUGCCGACGGCCAGAAAGACAGGCCAGAAGAGACCUGGACAACAGCAGGCAACUUAGCAAAUGGAUCCGGAAGUCAGUGCGGAGGACCCUGGCUCCAGUGGGGGAGGACUGGGGACACACGCUACACACAUACACACAUAUGAGAACACACACAUACAUGUGAGAUGUGACACACACAUGUGAGAACACACAUACUGAGAACACACACACACACACACACACACACAUGUGAGUCACCCAAAGGUCUCUUGCGGUCGCACUAGUGUGGAAUUCUCGGGUGUCAAGG
B9: ENSMUSG00000058297.22|Spock2 (ssRNA)
RNA: GGGAGUUCUACAGUCCGACGAUCGCUUCGAUAUCCGCAUGCUAAGGGUGCCGACGGCCAGAAAGACAGGCCAGAAGAGACCUGGACAACAGCAGGCAACUUAGCAAAUGGAUCCGGAAGUCAGUGCGGAGGACCCUGGCUCCAGUGGGGGAGGACUGGGGAGUGUGGCUUGUGUGUAUGUGUGAUAUGAGAUGUGUGUGUAUGAUGUGAGAUGUGAGUGUGUGAUGUGAGAUGUGUGUAUGUGAGAUGUGUGUGUGUGUGUGUGUGUGUGUGAUGUGAGUCACCCAAAGGUCCCUAUGUUAUUCUCUUGCGGUCGCACUAGUGUGGAAUUCUCGGGUGUCAAGG
B10: ENSMUSG00000058297.20|Spock2 (ssRNA)
RNA: GGGAGUUCUACAGUCCGACGAUCGCUUCGAUAUCCGCAUGCUACCUCGGCAGGCCAGGGUGCCGACGGCCAGAAAGACAGGCCAGAAGAGACCUGGACAACAGCAGGCAACUUAGCAAAUGGAUCCGGAAGUCAGUGCGGAGGACCCUGGCUCCAGUGGGGGAGGACUGGGGAGUGUGGCUUGUGUGUAUGUGUGAUAUGAGAUGUGUGUGUAUGAUGUGAGAUGUGAGUGUGUGAUGUGAGAUGUGUGUAUGUGAGAUGUGUGUGUGUGUGUGUGUGUGUGUGAUGUGAGUCACCCAAAGGUCUCUUGCGGUCGCACUAGUGUGGAAUUCUCGGGUGUCAAGG
B11: ENSMUSG00000058297.21|Spock2 (ssRNA)
RNA: GGGAGUUCUACAGUCCGACGAUCGCUUCGAUAUCCGCAUGCUACAGGCCAGGGUGCCGACGGCCAGAAAGACAGGCCAGAAGAGACCUGGACAACAGCAGGCAACUUAGCAAAUGGAUCCGGAAGUCAGUGCGGAGGACCCUGGCUCCAGUGGGGGAGGACUGGGGAGUGUGGCUUGUGUGUAUGUGUGAUAUGAGAUGUGUGUGUAUGAUGUGAGAUGUGAGUGUGUGAUGUGAGAUGUGUGUAUGUGAGAUGUGUGUGUGUGUGUGUGUGUGUGUGAUGUGAGUCACCCAAAGGUCCCUAUCUCUUGCGGUCGCACUAGUGUGGAAUUCUCGGGUGUCAAGG

Whole data set: some 9,900 sequences, median “r (bound/input frequency ratio)” near 0.7, cut for the highest 2% near 6.5. The sample as a whole holds a higher share of the highest values than the screen did.

TDP-43, sequence (Q13148 whole entry): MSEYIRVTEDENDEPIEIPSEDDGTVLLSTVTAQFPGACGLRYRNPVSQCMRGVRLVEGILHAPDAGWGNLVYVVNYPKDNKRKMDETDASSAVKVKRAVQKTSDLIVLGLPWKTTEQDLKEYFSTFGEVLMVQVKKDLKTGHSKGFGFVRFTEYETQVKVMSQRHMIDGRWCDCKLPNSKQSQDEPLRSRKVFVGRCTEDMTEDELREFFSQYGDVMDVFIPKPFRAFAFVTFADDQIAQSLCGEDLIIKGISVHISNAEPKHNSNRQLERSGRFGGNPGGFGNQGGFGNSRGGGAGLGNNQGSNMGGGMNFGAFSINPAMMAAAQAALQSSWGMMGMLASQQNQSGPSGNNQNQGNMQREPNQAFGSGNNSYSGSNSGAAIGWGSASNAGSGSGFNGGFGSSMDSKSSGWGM

This test addresses TDP-43 (Homo sapiens, UniProt Q13148 1-414). The experiment in a line: RNA Bind-n-Seq with designed 260-mer pool; 25 mM Tris-HCl, 150 mM KCl, 3 mM MgCl2, BSA (printed 500 mg/mL), 20 units/mL SUPERase IN; pH not stated; 500 nM RNA pool, 1 h, 4 C; TDP-43 5, 50, 500 nM; high values mean tight binding. As to conditions: protein: recombinant; tags: SBP (GST cleaved off with PreScission; pGEX-GST-SBP). In a few lines: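 Streptavidin beads captured recombinant SBP-tagged TDP-43 at 5, 50 or 500 nM, and the beads were incubated for 1 h at 4 °C with 500 nM of an in vitro-transcribed pool of 260-nt 3′ UTR oligos in 25 mM Tris-HCl, 150 mM KCl, 3 mM MgCl2, BSA and SUPERase IN. After washing, bound RNA was eluted with biotin, reverse transcribed, PCR-amplified and sequenced. Binding is reported as R, the mapped-read-normalized abundance of each oligo in the bound sample divided by its abundance in the input. Two independent protein batches served as duplicates.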
Turning to B1, the binding signal is 3.93 R (bound/input frequency ratio). As for B2, the figure is 7.4 R (bound/input frequency ratio).

As to B3, the binding signal was 3.16 R (bound/input frequency ratio). As for B4, the figure is 6.67 R (bound/input frequency ratio); as for B5, 3.73 R (bound/input frequency ratio). As for B6, the figure is 2.78 R (bound/input frequency ratio). B7: the binding signal was 2.97 R (bound/input frequency ratio).

B8: the binding signal was 1.82 R (bound/input frequency ratio). Consider B9, for which the binding signal was 5.79 R (bound/input frequency ratio). As for B10, the figure is 8.16 R (bound/input frequency ratio).

For B11, the binding signal was 6.78 R (bound/input frequency ratio).
